# Rows were chosen to be rich in hits. Some 3% of all compounds tested hit in one or more screens of this group.
# Mtb FBA inh – inhibitors of M. tuberculosis fructose-bisphosphate aldolase | purified M. tuberculosis FBA, fluorescence read-out | hit rate 2.3% among 360,000 | inhibition, % at 1 µM | AID 588726 | P9WQA3; in the data active means inhibition above about 27%;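 further: 0% = vehicle and 100% = reference inhibitor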
# Target sequence (P9WQA3 whole entry, looked up): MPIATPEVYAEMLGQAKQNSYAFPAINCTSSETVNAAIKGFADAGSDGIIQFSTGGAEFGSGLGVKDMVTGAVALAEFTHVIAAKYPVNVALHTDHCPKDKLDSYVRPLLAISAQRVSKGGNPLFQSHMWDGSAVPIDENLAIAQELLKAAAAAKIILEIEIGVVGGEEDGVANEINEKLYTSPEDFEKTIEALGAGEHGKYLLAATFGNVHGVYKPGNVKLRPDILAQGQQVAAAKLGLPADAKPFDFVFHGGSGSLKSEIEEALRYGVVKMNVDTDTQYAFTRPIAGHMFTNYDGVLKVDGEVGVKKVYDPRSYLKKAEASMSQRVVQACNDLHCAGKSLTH
# Rv3671c inh – Rv3671c (M. tuberculosis) protease inhibition | P9WHR9 | inhibition, % at 5.96 µM | hit rate 0.048% among 320,000 | AID 2606; in the data active means inhibition above about 38%;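 further: extracellular domain of Rv3671c used as enzyme; 0% = enzyme with DMSO and 100% = no enzyme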
# FadD28 binding – M. tuberculosis FadD28 bisubstrate binding inhibition; AID 588549; inhibition, % at 12.5 µM; hit rate 0.22% among 360,000; FadD28 bisubstrate probe binding, fluorescence polarization; in the data active means inhibition above about 8.5%, passing the limit was not always enough
# Mtb BioA inh – BioA (M. tuberculosis) enzyme inhibition | purified M. tuberculosis BioA enzyme, plate reader | hit rate 0.096% among 360,000 | inhibition, % at 9.99 µM; in the data active means inhibition above about 40%
# GDH-TPI counter – inhibits GDH-TPI coupling enzymes, artifact for Mtb FBA screen. AID 588335. inhibition, % at 4.8 µM. hit rate 1.2% among 360,000. GDH-TPI coupled enzyme counterscreen, NADH absorbance; in the data active means inhibition above about 30%;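 further: 0% = DMSO wells and 100% = wells lacking the enzyme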
# Numbers without * were called inactive; . = no result shown; + = active, no number.
SMILES,Mtb FBA inh,Rv3671c inh,FadD28 binding,Mtb BioA inh,GDH-TPI counter
Cc1noc(C)c1NC(=O)Nc1ccc2c(c1)C(=O)N([C@@H](C)CO)C[C@H](C)[C@H](CN(C)C(=O)Nc1ccc3c(c1)OCO3)OCCCC[C@H](C)O2,.,.,.,-2,.
COc1ccc(C(=O)Oc2ccc(/C=N/Nc3ccc(Cl)c(C(=O)O)c3)cc2OC)cc1,7,16,9.5*,5,28
COC(=O)C[C@@H]1C[C@@H]2c3cc(NC(=O)Nc4ccc(OC)cc4)ccc3O[C@@H]2[C@H](CO)O1,.,.,.,1,.
CN(C)CCCn1c(N)c(S(=O)(=O)c2ccccc2)c2nc3ccccc3nc21,113*,-1,0,-6,20
CNC[C@@H]1Oc2ccc(NS(=O)(=O)c3ccc(F)cc3)cc2CC(=O)N([C@H](C)CO)C[C@H]1C,.,.,.,3,.
COc1ccc(OC)c(Cc2nnc(CCC(=O)NC3CCCCC3)o2)c1,0,3,-1,.,14
CC(CC(=O)c1ccccc1)=NCC(O)CN=C(C)CC(=O)c1ccccc1 (stereo unspecified),0,.,-7,2,55*
N#C/C(=C1\C(=O)Nc2c(Cl)cc(Cl)cc21)c1nnc2n1CCCCC2,-5,-4,0,.,16
O=C(O)c1cccc(N2C(=O)c3ccc4c5c(ccc(c35)C2=O)C(=O)N(c2cccc(C(=O)O)c2)C4=O)c1,-3,-9,1,-3,38*
C=CCNC(=O)c1c(N)n(-c2cccc(S(N)(=O)=O)c2)c2nc3ccccc3nc12,116*,-10,-2,1,17
CN(C)CC#Cc1ccc([C@H]2[C@@H](CO)N3CCCCN(C(=O)Nc4cc(F)ccc4F)C[C@H]23)cc1,.,.,.,5,.
C[C@@H]1CN([C@H](C)CO)C(=O)c2cc(-c3cccc(F)c3)cnc2O[C@H]1CN(C)S(=O)(=O)c1cccc(F)c1,.,.,.,7,.
Cc1nn(CCC(N)=O)c2nc(-c3cccs3)cc(C(F)(F)F)c12,153*,-1,-4,.,31*
O=C(Nc1ccc2nn(-c3ccccc3)nc2c1)c1cccnc1,-1,-22,-3,7,35*
Cc1ccc(/C=N/NC(=O)c2ccco2)s1,-4,1,-4,-1,38*
COCC(=O)N1C[C@@H](C)[C@@H](OC)CN(C)C(=O)c2cc(NC(=O)Nc3cccc(F)c3)ccc2OC[C@@H]1C,.,.,.,2,.
CN1[C@@H]2Cn3c(ccc(-c4ccccc4)c3=O)[C@H]1[C@@H](C(=O)Nc1nccs1)[C@@H]2CO,.,.,.,-1,.
O=C(N/N=C/c1ccc(N2CCOCC2)cc1)c1cccs1,-3,0,0,.,32*
CN(C)S(=O)(=O)c1cccc(NC(=O)c2c[nH]c3ccccc23)c1,78*,-28,-7,1,-2
O=C(N/N=C/C=C/c1ccc2c(c1)OCO2)C(O)c1ccccc1 (stereo unspecified),2,-5,1,-2,56*
C[C@@H]1CN([C@@H](C)CO)C(=O)c2cc(NC(=O)Nc3ccc(F)cc3)ccc2O[C@@H](C)CCCCO[C@H]1CN(C)S(=O)(=O)c1ccccc1,.,.,.,2,.
C(=C\c1ccco1)/C=N/n1cnnc1,-8,13,-2,-1,51*
CCN1CCc2nc(NC(=O)c3ccccc3)sc2C1,-1,-10,-4,-2,33*
CCc1c(C)c(C#N)c2nc3ccccc3n2c1NCCCN(C)C,3,.,-3,0,7
C[C@@H]1CCCCO[C@H](CN(C)C(=O)CCC(F)(F)F)[C@H](C)CN([C@H](C)CO)C(=O)c2cc(NS(=O)(=O)c3ccc(Cl)cc3)ccc2O1,.,.,.,1,.
SMILES,Mtb FBA inh,Rv3671c inh,FadD28 binding,Mtb BioA inh,GDH-TPI counter
CC=Cc1ccc2n(c1=O)C[C@H]1[C@H](CO)[C@@H](C(=O)NCCC)N(C(=O)CC3CC3)[C@@H]21 (mixture of isomers),.,.,.,-1,.
COc1ccc(C=NNc2nc3c([nH]2)c(=O)n(C)c(=O)n3C)cc1,-1,.,-3,4,34*
COCC(=O)Nc1ccc2c(c1)C(=O)N(C)C[C@@H](OC)[C@H](C)CN(CCC(F)(F)F)[C@@H](C)CO2,.,.,.,-1,.
Cc1cccc(NC(=O)c2cccc(N3C(=O)CCC3=O)c2)c1,1,-1,-3,1,-2
COc1ccc(NC(=O)N(C)C[C@H]2OCCCC[C@@H](C)Oc3ccc(NC(=O)c4ccccc4)cc3C(=O)N([C@@H](C)CO)C[C@@H]2C)cc1,.,.,.,-1,.
CCN(CC)c1ccc(/C=N/NC(=O)Nc2ccccc2)cc1,15,1,-1,.,32*
CC(C)CC#Cc1ccc2c(c1)O[C@@H](CN(C)CC1CC1)[C@@H](C)CN([C@@H](C)CO)S2(=O)=O,.,.,.,-1,.
COc1ccc2cc3cc(C(=O)NCCCN4CCC(C)CC4)oc3nc2c1,+,6,-4,-1,32*
CC1CCC(C(C)C)C2=C1C(C#N)(C#N)C(C#N)(C#N)C(c1ccccc1)N2 (stereo unspecified),8,5,1,12,9
C=CCOc1ccc(/C=C2\SC(N)=NC2=O)cc1OC,1,3,1,1,30
CCC12OC(=N)C(C#N)(C1C)C(C#N)(C#N)C(c1ccccc1)O2 (stereo unspecified),144*,-1,2,3,17
CNc1ccccc1C(=O)OCC(C)=O,62*,-9,-2,0,7
COc1ccc(-c2nn(C)c3sc(C(=O)NCc4ccco4)cc23)cc1OC,-1,-99,-3,-2,9
C=CCn1c(-c2ccc(OC)cc2)nc2nc3ccccc3nc21,144*,6,-1,2,31
CCCN(C)C[C@@H]1Oc2cc(C3=CCCCC3)ccc2S(=O)(=O)N([C@@H](C)CO)C[C@@H]1C,.,.,.,0,.
Cc1noc(C)c1NC(=O)N(C)C[C@H]1Oc2ccc(NC(=O)CCC(F)(F)F)cc2C(=O)N([C@@H](C)CO)C[C@H]1C,.,.,.,-1,.
COCCCNC(=O)CSc1nc2ccccc2c(=O)n1CCc1ccc(S(N)(=O)=O)cc1,32*,-1,-1,0,0
Cc1cc(-c2nc3ncccc3o2)ccc1NC(=O)CC(C)C,+,-2,-1,2,14
CCCCn1c(NC(=O)c2ccc(F)cc2)c(C#N)c2nc3ccccc3nc21,.,-215,.,.,.
COC(=O)C[C@H]1C=C[C@H](NS(=O)(=O)c2ccccc2F)[C@H](CO)O1,.,.,.,4,.
Cc1ccc(C(=O)CC(=O)c2ccccc2)cc1,2,2,-1,-4,17
CN(C)CC(=O)N1CCCCN2[C@H](CO)[C@@H](c3ccc(-c4cccnc4)cc3)[C@@H]2C1,.,.,.,9,.
CCOC(=O)N1CCC(NC(=O)CCc2c(C)nc3c(c(C)nn3-c3ccccc3)c2C)CC1,4,.,-2,-1,15
C[C@@H]1CN([C@@H](C)CO)S(=O)(=O)c2ccc(C#Cc3ccncc3)cc2O[C@@H]1CN(C)C(=O)C1CC1,.,.,.,-1,.
C/C(=N\OC(=O)c1ccc(Br)cc1)c1ccccn1,9,4,2,.,31*
CCNC(=O)Nc1ccc2c(c1)C(=O)N(C)[C@H]1CC[C@H](CC(=O)NCc3ccc(F)cc3)O[C@@H]1CO2,.,.,.,-2,.
O=C(/C=C/c1ccccc1O)c1ccco1,-4,2,-1,0,33*

# Screening data: PubChem, several laboratories
